This note sets out measurements from PubChem BioAssay (NCI).

About 83,000 compounds went through this panel and 20% of them were active in at least one assay; those are over-represented in the sample as a whole.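 Negative percent growth values reflect cell death: -40 means 40% of the cells present at the start died, and -100 means all died.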 Unmarked numbers belong to inactive results. Active and inactive are the calls of the source. The calls were made as follows: active = growth percent below 10; inactive = the rest.

Among the test systems are HCT-15 colon; HT29 colon; SNB-19 CNS; U251 CNS; PC-3 prostate; SK-MEL-5 melanoma; UACC-62 melanoma; LOX IMVI melanoma; SK-MEL-28 melanoma; SK-MEL-2 melanoma; EKVX NSCLC; SN12C renal; UO-31 renal; TK-10 renal; ACHN renal; CAKI-1 renal; A498 renal; MOLT-4 leukemia; CCRF-CEM leukemia.
Common to all, as to test: NCI-60 one-dose screen, 48 h (100 = growth as untreated, 0 = no growth, -100 = all killed)
Details in all cases: 10 µM unless noted

As to `O=C1/C(=C/c2ccc(Cl)cc2)CN(C(=O)CCN2CCC(=NO)CC2)C/C1=C\c1ccc(Cl)cc1`, the growth in the experiment on HCT-15 colon is -90.9% (active); in the experiment on HT29 colon, -71.8% (active); in the experiment on SNB-19 CNS it was -93.2% (active); in the experiment on U251 CNS, -91.1% (active); in the experiment with PC-3 prostate, -55.2% (active); in the experiment on SK-MEL-5 melanoma, -84.8% (active). Besides, the growth was -75.4% (active) in the experiment on UACC-62 melanoma; -92.7% (active) in the experiment on LOX IMVI melanoma; -89.7% (active) in the experiment on SK-MEL-28 melanoma; -68.4% (active) in the experiment on SK-MEL-2 melanoma; -46.5% (active) in the experiment on EKVX NSCLC; -75.2% (active) with SN12C renal. Besides, the growth in the experiment with UO-31 renal was -92.5% (active); with TK-10 renal it was -74.7% (active); in the experiment with ACHN renal it was -61.5% (active); with CAKI-1 renal it was -73.9% (active); with A498 renal it was -59.8% (active); in the experiment on MOLT-4 leukemia, -12.4% (active).

Regarding `O=Nc1c(-c2cccc([N+](=O)[O-])c2)nc2ncccn12`, the growth is 73.7% in the experiment on HCT-15 colon; 79.5% in the experiment on HT29 colon; 94.3% in the experiment with SNB-19 CNS; 96.9% in the experiment with U251 CNS; 66.5% in the experiment on PC-3 prostate; 96.2% in the experiment on SK-MEL-5 melanoma. The growth in the experiment on UACC-62 melanoma is 92.8%; in the experiment with LOX IMVI melanoma, 95.4%; in the experiment with SK-MEL-28 melanoma, 115%; with SK-MEL-2 melanoma, 85.2%; in the experiment on EKVX NSCLC, 108%; in the experiment with SN12C renal, 91.5%. Besides, the growth was -3.03% (active) in the experiment with UO-31 renal; 85% in the experiment on TK-10 renal; 29.1% in the experiment on ACHN renal; 103% with A498 renal; -27.2% (active) in the experiment with CCRF-CEM leukemia; 7.7% (active) with MOLT-4 leukemia.

Consider `Cc1ccc(-c2csc(NC(=O)CCCCl)n2)cc1`, for which the growth in the experiment with HCT-15 colon is 95.1%; with HT29 colon, 93.9%; with SNB-19 CNS, 86.5%; in the experiment with U251 CNS, 95.4%; with PC-3 prostate it was 95.4%; in the experiment with SK-MEL-5 melanoma, 93.9%. In addition, the growth with UACC-62 melanoma was 88.6%; in the experiment with LOX IMVI melanoma it was 98.3%; in the experiment with SK-MEL-28 melanoma it was 107%; in the experiment with SK-MEL-2 melanoma it was 92.2%; with SN12C renal it was 89.2%; with UO-31 renal, 74.5%. Moreover, the growth was 98.8% with TK-10 renal; 99.2% in the experiment with ACHN renal; 91.6% with CAKI-1 renal; 82.3% in the experiment on A498 renal; 96.3% in the experiment on CCRF-CEM leukemia; 79.1% with MOLT-4 leukemia.

Take `CC(C)CSc1nc(NN)c(C#N)c(-c2ccccc2)n1`: the growth was 86.6% in the experiment on HCT-15 colon; 103% in the experiment on HT29 colon; 88.8% with SNB-19 CNS; 95.3% in the experiment on U251 CNS; 89.3% in the experiment on PC-3 prostate; 91.1% with SK-MEL-5 melanoma. Also, the growth in the experiment on UACC-62 melanoma was 95.3%; in the experiment on LOX IMVI melanoma it was 90.6%; with SK-MEL-28 melanoma, 107%; with SK-MEL-2 melanoma, 101%; in the experiment with EKVX NSCLC, 91.4%; in the experiment with SN12C renal it was 104%. Besides, the growth is 81.7% with UO-31 renal; 110% in the experiment with TK-10 renal; 92.8% in the experiment on ACHN renal; 90.3% with CAKI-1 renal; 69.1% with A498 renal; 104% in the experiment with MOLT-4 leukemia.

With `O=C(/C=C/c1c[nH]c2ccccc12)c1ccc(O)c(CN2CCN(c3ccc(F)cc3)CC2)c1`, the growth in the experiment with HCT-15 colon was 93.5%; in the experiment on HT29 colon, 99%; with SNB-19 CNS, 94.1%; in the experiment with U251 CNS, 93.7%; in the experiment on PC-3 prostate, 84.7%; with SK-MEL-5 melanoma, 100%. Also, the growth in the experiment with UACC-62 melanoma is 101%; in the experiment with LOX IMVI melanoma, 96.1%; with SK-MEL-28 melanoma, 107%; in the experiment with SK-MEL-2 melanoma, 105%; in the experiment on SN12C renal it was 93.4%; in the experiment with UO-31 renal, 59.4%. Further, the growth in the experiment on TK-10 renal is 116%; with ACHN renal it was 92.1%; in the experiment on CAKI-1 renal it was 95.4%; in the experiment on A498 renal it was 98.5%; with CCRF-CEM leukemia it was 93.2%; in the experiment with MOLT-4 leukemia, 99.4%.

Regarding `O=[N+]([O-])c1ccc(Sc2ncccn2)c([N+](=O)[O-])c1`, the growth with HCT-15 colon was 38.9%; in the experiment on HT29 colon it was 62.2%; with SNB-19 CNS, 99.3%; in the experiment on U251 CNS, 78.6%; in the experiment with PC-3 prostate it was 32.9%; in the experiment with SK-MEL-5 melanoma, 76.7%. Also, the growth was 60.7% in the experiment with UACC-62 melanoma; 68.1% in the experiment on LOX IMVI melanoma; 71.9% with SK-MEL-28 melanoma; 48.5% in the experiment with SK-MEL-2 melanoma; 65.8% with EKVX NSCLC; 58.5% in the experiment on SN12C renal. The growth in the experiment on UO-31 renal is 1.15% (active); in the experiment on TK-10 renal, 53.7%; with ACHN renal, 27.8%; in the experiment on A498 renal it was 72.5%; with CCRF-CEM leukemia it was -37.2% (active); in the experiment with MOLT-4 leukemia, -25.8% (active).

Take `N/C(=N\C(N)=N\c1nc2ccccc2s1)c1cccc(Br)c1`: the growth in the experiment with HCT-15 colon is 44.2%; in the experiment on HT29 colon, 104%; in the experiment on SNB-19 CNS, 90.9%; in the experiment with U251 CNS, 38.3%; in the experiment on PC-3 prostate, 63.2%; in the experiment with SK-MEL-5 melanoma, 94.6%. Moreover, the growth with UACC-62 melanoma was 84.7%; in the experiment on LOX IMVI melanoma, 33.2%; with SK-MEL-28 melanoma it was 94.5%; in the experiment on SK-MEL-2 melanoma it was 106%; in the experiment on EKVX NSCLC, 73.2%; with SN12C renal, 50.7%. Besides, the growth was 24.7% in the experiment on UO-31 renal; 157% in the experiment on TK-10 renal; 84.8% in the experiment with ACHN renal; 68.8% with CAKI-1 renal; 55.8% in the experiment with CCRF-CEM leukemia; 77.6% in the experiment with MOLT-4 leukemia.

In the case of `O=C(c1c[nH]c(=O)c(-c2ccccc2)c1)c1ccccc1O`, the growth in the experiment on HCT-15 colon was 97.7%; in the experiment on HT29 colon, 101%; with SNB-19 CNS, 81.5%; with U251 CNS, 89.2%; in the experiment with PC-3 prostate, 89.2%; in the experiment on SK-MEL-5 melanoma, 95.4%. In addition, the growth was 81.1% in the experiment with UACC-62 melanoma; 103% in the experiment on LOX IMVI melanoma; 93.5% in the experiment with SK-MEL-28 melanoma; 93.1% in the experiment on SK-MEL-2 melanoma; 94.7% in the experiment with EKVX NSCLC; 85.2% in the experiment with SN12C renal. The growth was 68.6% in the experiment on UO-31 renal; 94.8% in the experiment on TK-10 renal; 82.8% with ACHN renal; 76.8% with A498 renal; 99.5% in the experiment on CCRF-CEM leukemia; 96.1% with MOLT-4 leukemia.
